Assay results published in PubChem BioAssay AID2315 (National Center for Advancing Translational Sciences (NCATS), 2010).
Among all 290,000 compounds or so, about 27,000 (9.3%) were called active. What follows is part of a selection rich in actives, with near analogues and random picks from the rest. Values without a mark were called inactive. Cut-off read from the data, not from the text of the source: active = inhibition mostly above about 28% (no sharp cut-off); inactive = mostly below about 43%.

test: A qHTS for Small Molecule Inhibitors of Shiga Toxin; settings: Vero cells, Shiga toxin protein synthesis inhibition reporter; at 38.7 µM, hits give high values; note: 0% is about no effect

| SMILES | inhibition |
| --- | --- |
| CCCc1c(C(=O)Nc2ccc(F)cc2)cnn1-c1ccccc1 | 58.3% (active) |
| COc1cccc(OCC(O)CNC(=O)c2oc3c(C)c(C)ccc3c2C)c1 (stereo not given) | -9.45% |
| Cc1cc2c(=O)n(CC(=O)NCC(=O)Nc3ccc(C(C)C)cc3)cnc2s1 | -9.56% |
| O=C(c1ccc2c(c1)OCO2)N1CCN(C(=O)c2ccco2)CC1 | 17% |
| O=C(N/N=C/c1ccc(OCc2ccccc2)cc1)c1ccc(O)cc1 | 51.1% |
| O=C(Nc1nnc(-c2ccccc2F)s1)c1ccccc1F | 58% (active) |
| COC(=O)c1c(NC(=O)c2cccs2)sc2c1CCCC2 | 35.1% |
| COc1ccc(NS(=O)(=O)c2ccc(F)cc2F)cn1 | -5.14% |
| Cn1c(NN)nc2sc3c(c2c1=O)CCC3 | 12.5% |
| COc1ccc(OC)c(/C(C)=N\NC(=O)c2cc3cc(Cl)ccc3n2C)c1 | -10.1% |
| Cc1cc2occ(CC(=O)NNC(=O)c3ccccc3F)c2cc1C | 18% |
| Cc1cc(=O)oc2c3c(cc(OCC(=O)NCc4ccccn4)c12)OC(C)(C)CC3 | -3.65% |
| N#CCC(=O)N/N=C/c1cn(Cc2ccc3ccccc3c2)c2ccccc12 | -10.8% |
| Cc1[nH]c2ccccc2c1C(=O)COC(=O)c1c(-c2ccccc2)noc1C | -2.62% |
| Cc1cccc(C2c3[nH]c4ccccc4c3CCN2C(=O)c2cc(-c3cccn3C)n[nH]2)n1 (stereo not given) | -3.12% |
| Cc1nc(N2CCOCC2)c2c(C)c(C(=O)Nc3ccc(C(F)(F)F)cc3)sc2n1 | -15.2% |
| CCN(CC)C(=O)C(=O)Nc1cccc(Br)c1 | 106% (active) |
| CCc1ccc2oc(-c3ccc(N)cc3)nc2c1 | 47.9% (active) |
| COc1ccc(C(=O)COC(=O)Cn2cnc3c2c(=O)n(C)c(=O)n3C)c(OC)c1 | -5.14% |
| CCNS(=O)(=O)c1ccc(NC(=O)c2cncc(Br)c2)cc1 | -9.77% |
| O=C(Nc1ccc(Cl)cn1)Nc1cccs1 | 65.7% (active) |
| O=C(NCCc1ccc(Cl)cc1)C1CCCN1C(=O)NCc1ccccc1 (stereo not given) | 2.06% |
| O=C(CSc1nnc(-c2ccccc2O)o1)NC1CCCCC1 | -7.64% |
| COc1cc(NC(=O)C2=C(C)OCCS2)c(Cl)cc1C(=O)NCCN1CCN(C)CC1 | -4.3% |

| SMILES | inhibition |
| --- | --- |
| Cc1ccc(NC(=O)CSc2sc3c(O)cc(=O)[nH]c3c2C#N)cc1C | -11.9% |
| Cc1ccc(C(=O)Nc2ccc(NC(=O)c3cccs3)cc2)c(C)c1 | 2.76% |
| O=C(COC(=O)CCc1c[nH]c(=O)[nH]1)Nc1ccccc1Cl | -3.38% |
| O=S(=O)(ON(c1ccccc1)S(=O)(=O)c1ccccc1)c1ccccc1 | -5.69% |
| Cc1ccc(-c2ccc(/C=N/NC(=O)CN3CCOCC3)o2)cc1[N+](=O)[O-] | -4.74% |
| CC1(C)Oc2ccc3ccc(=O)oc3c2/C(=N/O)C1=O | -11.1% |
| Cc1ccc(F)cc1NC(=O)c1cccc(N(C)C)c1 | 116% (active) |
| Cc1[nH]c(C)c(S(=O)(=O)N2CCN(c3cccc(C(F)(F)F)c3)CC2)c1C(=O)N1CCCC1 | -8.08% |
| COc1ccc(N2CCN(S(=O)(=O)c3cc(Br)cnc3N)CC2)cc1 | -7.11% |
| CCCNC(=O)CCc1c(C)nc2c(c(C)nn2-c2ccc(C)cc2)c1C | -2.23% |
| CCOc1c(Cl)cc(/C=N/O)cc1OC | 59.8% |
| Cc1ccc(Nc2nc(-c3ccc(O)cc3O)cs2)nc1 | 67.2% (active) |
| O=C(N/N=C/c1ccccc1O)C1CCCC1 | 21.6% |
| CCc1cc(=O)oc2c(C)c(OCC(=O)N3CC[C@@]4(O)CCCC[C@H]4C3)ccc12 | -4.55% |
| Cc1cc(/C=N/NC(=O)c2cccnc2)c(C)n1CC(C)C | 80.1% (active) |
| Cc1ccc(Nc2c(F)c(F)c(F)c(F)c2C(=O)O)c(C)c1 | -5.02% |
| CC(=O)c1cc(-c2ccccc2)n(CCC(=O)NC2CCCCCC2)c1C | 10.9% |
| Cc1ccc(C)c(C(C)NC(=O)C2CCCO2)c1 (stereo not given) | -10.5% |
| O=C(c1cccc(N2CCCC2=O)c1)N1CCOCC1 | 20.2% |
| CN(C)c1ccc(C(CC(=O)O)C(=O)O)cc1 (stereo not given) | 73.8% (active) |
| CCOCCCNC(=S)Nc1ccc2nc(N3CCN(CC)CC3)cc(C)c2c1 | 4.52% |
| CCOc1ccc(-n2c(SCC(N)=O)nnc2-c2ccco2)cc1 | 1.48% |
| CCOC(=O)c1ccc(-c2ccc(C(=O)Nc3cccnc3)o2)cc1 | 73.3% (active) |
| CN(C)c1ccc(-n2cccc2/C=C2/SC(=Nc3ccc(F)cc3)NC2=O)cc1 | -12.2% |

| SMILES | inhibition |
| --- | --- |
| O=C(COc1nsnc1N1CCOCC1)Nc1ccccc1Cl | 5.96% |
| O=C(Cc1ccc(Br)cc1)NCCN1CCOCC1 | -10.9% |
| COCCNC(=O)c1ccccc1NS(=O)(=O)c1ccc(C)c([N+](=O)[O-])c1 | -5.37% |
| O=C(Nc1nc(-c2ccc(-c3ccccc3)cc2)cs1)c1cnccn1 | 34.8% (active) |
| O=C(N/N=C/c1ccoc1)c1ccc(Cl)cc1Cl | 68.7% (active) |
| COc1ccc(C(=O)NCc2cn3ccccc3n2)cc1 | 8.12% |
| COc1ccc(CCNC(=O)C(=O)NCc2ccccc2C)cc1OC | -10.9% |
| CCn1c(=O)c(=O)[nH]c2c(=O)oc3ccc(S(=O)(=O)Nc4ccc(OC)cc4)cc3c21 | -7.69% |
| CCn1nccc1C(=O)Nc1ccc(S(=O)(=O)NC23CC4CC(CC(C4)C2)C3)cc1 | -9.86% |
| COc1ccc(NC(=O)C/C(C)=N/NC(=O)c2cnccn2)cc1Cl | 45.4% (active) |
| COc1ccc2c(c1)c(C(=O)N/N=C/c1cccs1)c(C)n2C | -4.44% |
| O=C1N/C(=C/c2cccn2-c2ccccc2)C(=O)N1c1cccc(Cl)c1 | 60.1% (active) |
| COc1ccc(C(=O)Nc2nc(-c3ccc(OC)cc3)c(-c3ccc([N+](=O)[O-])cc3)s2)cc1 | -3.81% |
| CCN(CC)c1ccc(C(=O)N/N=C/c2ccc(N3CCOCC3)cc2)cc1 | -11.2% |
| Cc1ccc(C)c(-n2nnnc2SCC(=O)c2c(N)n(C)c(=O)n(C)c2=O)c1 | -10.4% |
| O=C(O)C1CCCN1C1=NS(=O)(=O)c2ccccc21 (stereo not given) | -13.3% |
| Cc1ccc(S(=O)(=O)N2CCN(C(=O)N3CCOCC3)CC2)c(C)c1 | -2.32% |
| CC1(C)c2[nH]c3ccccc3c2C[C@H]2C(=O)N(N)CC(=O)N21 | 11.8% |
| CCOc1ccc(CN2CCN(Cc3c[nH]c4ccccc34)CC2)cc1 | -7.52% |
| Cc1ccc(C)c(S(=O)(=O)Nc2cc(C)on2)c1 | -4.53% |
| COc1ccc(S(=O)(=O)c2c[nH]c(=S)[nH]c2=O)cc1Cl | -4.21% |
| O=C(CSc1nnc2ccc(-c3ccncc3)nn12)N1CCCCC1 | -15.9% |
| O=C(Nc1ccccc1C(=O)N1CCCCC1)c1ccco1 | -5.5% |
| Cc1cc(C)c2nc(-c3ccco3)cc(C(=O)O)c2c1 | -7.1% |

| SMILES | inhibition |
| --- | --- |
| COc1ccc(S(=O)(=O)N(C)CC(=O)NCCCN2CCOCC2)cc1Cl | -12.5% |
| O=C(NCc1cccc(Cl)c1)C1CCN(c2nnc(N3CCCC3=O)s2)CC1 | -4.8% |
| Cc1cccc(NC(=S)Nc2ccc(Cl)c(Cl)c2)c1 | 17% |
| COc1ccc(C2CC(c3cccs3)=NN2C(=O)COC(=O)c2cc3ccccc3cc2O)cc1OC (stereo not given) | -13.7% |
| COc1ccc(N2CCN(S(=O)(=O)CCNC(=O)C34CC5CC(CC(C5)C3)C4)CC2)cc1 | -1.41% |
| c1ccc(-c2cc(-c3nnc4sc(-c5ccccn5)nn34)[nH]n2)cc1 | 11.6% |
| Cc1ccc(-c2csc(-c3c[nH]c4ccccc34)n2)cc1 | 111% (active) |
| CCc1cccc(C)c1NS(=O)(=O)c1cc(Br)cnc1N | -8.52% |
| Cn1c(NC(=O)c2ccc3c(c2)OCO3)cc(=O)n(C)c1=O | -7.32% |
| COc1ccc(-n2c(O)c(C(C)=Nc3ccc4c(c3)CCC4)c(=O)[nH]c2=O)cc1 | -5.66% |
| COc1ccc(SCc2noc(C(=O)NCC3CCCO3)c2C(=O)O)cc1 (stereo not given) | -6.14% |
| O=C1CN(C(=O)c2cc(F)cc(F)c2)c2ccccc2N1 | -2.51% |
| CCc1nnc(NC(=O)CCC(=O)N2CCN(c3cc(C)ccc3C)CC2)s1 | 2.43% |
| N/C(=N\OC(=O)N1c2ccccc2Sc2ccccc21)c1ccc(Br)cc1 | -3.87% |
| CNS(=O)(=O)c1ccc(NC(=O)Nc2ccc3c(c2)OCO3)cc1 | 72.9% (active) |
| Cc1cc(O)c(C2(O)C(=O)Nc3ccccc32)cc1C (stereo not given) | -0.279% |
| COc1ccc(C(=O)NC2CC2)cc1OC1CCN(C/C=C/c2ccccc2)CC1 | -9.42% |
| O=C(COc1ccc(-n2cnnn2)cc1)Nc1ccccc1Cl | -8.42% |
| Cc1cc(NC(=O)Nc2ccccc2)n(-c2ccccc2)n1 | 34.6% |
| Cc1cccc(NC(=O)Nc2ccc(OCc3ccccc3)cc2)n1 | -8.92% |
| COc1cc(NC(=O)c2ccc3c(c2)OCO3)ccc1NC(=O)c1cccs1 | 55.9% (active) |
| O=C(Nc1sc2c(c1C(=O)O)CCC2)c1ccccc1F | 15% |
| COc1ccc(-c2csc(Cc3nc(O)cs3)n2)cc1 | 94.8% (active) |
